Compounds with a hit are over-represented: about 8.5% of the library has one in this group of screens.
Sfp inh = Sfp phosphopantetheinyl transferase inhibition. Q9F4F7. Biochemical Sfp PPTase activity, qHTS. Potency, µM, actives largely listed as inhibitors. 310,000 tested, 3.5% active. AID 1490; active = well fitted curve in the direction sought with a large enough effect; inconclusive = small, poorly fitted or top-dose-only effect, or another doubt; inactive = no such curve, though single readings can be large; an effect the other way counts as inactive or inconclusive;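 note: the enzyme is Sfp with the accession as filed and its product quenches rhodamine fluorescence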
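After 15 min at room temperature with compound, 15 nM Sfp received 5 uM rhodamine-CoA plus 12.5 uM BHQ-2-ybbR (50 mM Hepes pH 7.6, 10 mM MgCl2). Rate came from the fluorescence difference over 30 min, ex 525/em 598 nm.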
RGS12 GoLoco inh = blocks human Gai1 binding to RGS12 GoLoco peptide, red readout; P63096; Gai1:RGS12 GoLoco peptide FP, rhodamine, 10 min; Potency, µM (top dose mostly 61.6 µM), usual class: inhibitors; 230,000 tested, 0.44% active; AID 880; active = well fitted inhibition curve with a large enough effect, not every such curve was filed as active; inactive = no such curve, though single readings can be large or run the other way; note: nearly all actives have a fitted effect of over 30% in size
Target sequence (P63096 whole entry, looked up): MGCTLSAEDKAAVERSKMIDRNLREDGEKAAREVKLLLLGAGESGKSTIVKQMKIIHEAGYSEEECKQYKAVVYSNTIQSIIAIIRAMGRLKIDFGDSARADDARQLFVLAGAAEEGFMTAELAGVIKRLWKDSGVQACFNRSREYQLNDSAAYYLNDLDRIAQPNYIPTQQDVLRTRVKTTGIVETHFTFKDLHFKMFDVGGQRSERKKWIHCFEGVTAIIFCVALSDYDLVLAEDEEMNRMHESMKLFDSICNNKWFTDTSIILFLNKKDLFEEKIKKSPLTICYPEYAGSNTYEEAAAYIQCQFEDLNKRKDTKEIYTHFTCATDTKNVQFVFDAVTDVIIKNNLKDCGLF
NPSR antag = blocks cAMP signaling of the human neuropeptide S receptor; Q6W5P4; CHO-NPSR cells, cAMP TR-FRET, antagonist mode; Potency, µM (top dose mostly 38.3 µM), actives largely listed as inhibitors; 220,000 tested, 1% active; AID 1461; active = well fitted curve in the direction sought with a large enough effect; inconclusive = small, poorly fitted or top-dose-only effect, or another doubt; inactive = no such curve, though single readings can be large; an effect the other way counts as inactive or inconclusive; note: nearly all actives have a fitted effect of over 50% in size
Coupling enz = counter-screen for Giardia aldolase inhibitors: coupling enzyme system; coupling enzyme system counterscreen, AmpLite Red fluorescence; activity change, negative = inhibition, % at 58.2 µM, hits read low; 290,000 tested, 0.67% active; AID 2472; in the data active = activity change below about -30%
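Final compound at 57.5 uM, incubated 10 min at RT with coupling enzyme reagent (glyceraldehyde-3-phosphate), then 20 min with substrate and AmpLite Red detection. Fluorescence read at 525/598 nm; tests interference with the coupling assay, not aldolase inhibition.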
ALDH1A1 block = ALDH1A1 (human) enzyme inhibition; P00352; Purified ALDH1A1, NADH fluorescence, propionaldehyde substrate; Potency, µM (series often up to 75.3 µM), hits mostly inhibitors; 220,000 tested, 7.3% active
KDM4E inh = inhibitors of human JMJD2E histone demethylase; 230,000 tested, 1.6% active; B2RXH2; JMJD2E catalytic domain, FDH-coupled NADH fluorescence (FDH is formaldehyde dehydrogenase); Potency, µM (titrated, usually from 57.1 µM), actives largely listed as inhibitors; note: nearly all actives have a fitted effect of over 50% in size
Target sequence (B2RXH2 1-337 limits assumed): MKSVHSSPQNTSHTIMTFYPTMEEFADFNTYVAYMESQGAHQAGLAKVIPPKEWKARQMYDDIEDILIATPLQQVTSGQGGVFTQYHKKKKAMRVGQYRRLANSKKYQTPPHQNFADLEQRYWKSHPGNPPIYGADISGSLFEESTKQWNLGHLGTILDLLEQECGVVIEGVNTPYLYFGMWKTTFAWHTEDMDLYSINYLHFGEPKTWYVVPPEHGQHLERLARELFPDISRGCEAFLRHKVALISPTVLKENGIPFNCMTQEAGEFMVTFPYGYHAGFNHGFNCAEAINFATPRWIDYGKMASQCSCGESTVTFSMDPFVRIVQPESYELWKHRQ
Of the large screens only hits and unclear results are named; the others gave an inactive call; ! = a repeat was not active. Unless noted, calls come from the whole dose curve; as a rule, active = well fitted inhibition curve with a large enough effect (not every such curve was filed as active); inconclusive = small, poorly fitted or top-dose-only effect, or another doubt; inactive = no such curve, though single readings can be large or run the other way.

Cc1cccc(C)c1OCc1nc2ccccc2c(=O)n1/N=C/c1ccc(OCC(=O)O)cc1	ALDH1A1 block 14.1µM
O=C(O)CN1C(=O)C2C3CC(C2C1=O)C1C(c2ccc(F)cc2)c2sc(=O)[nH]c2SC31 (configuration not stated)	Sfp inh 44.7µM, ALDH1A1 block inconclusive
COc1cc(OC)c(C(=O)/C=C/c2ccccc2)c(O)c1O	NPSR antag inconclusive (no result: ALDH1A1 block)
Cc1ccc(N(CCCCN2C(=O)c3ccccc3C2=O)C(=O)c2cccs2)cc1	NPSR antag inconclusive, ALDH1A1 block inconclusive
O=C(COC(=O)COc1ccccc1)Nc1ccc(S(=O)(=O)N2CCOCC2)cc1	ALDH1A1 block 32µM
CC1(C)CC(=O)C(/C=N/c2ncccc2C(=O)O)=C(O)C1	ALDH1A1 block 13µM
COC(=O)Cc1[nH]nc2c1C1(C(=O)N(Cc3ccccc3)c3ccccc31)C(C#N)=C(N)O2 (configuration not stated)	ALDH1A1 block 20µM
COC(=O)c1ccc(C(NC(=O)OCc2ccccc2)/C(=C/[C@@H](C)C(=O)NCc2ccc(OC)c(OC)c2)c2cccnc2)cc1 (some centres not stated)	none (no result: NPSR antag)
COc1ccc(-c2nc(-c3ccc4c(c3)OCO4)[nH]c2-c2ccc(OC)cc2)cc1	NPSR antag inconclusive
CC/C=C\C/C=C\C/C=C\C/C=C\C/C=C\C/C=C\CCC(=O)O	Sfp inh 79µM!, ALDH1A1 block 22µM (no result: NPSR antag)
Cc1ccc(-c2ccc(/C=C3\C(=O)ON=C3c3ccccc3)o2)c([N+](=O)[O-])c1	Sfp inh 22µM, NPSR antag 7.9µM, ALDH1A1 block 8.9µM
CCOC(=O)c1c(NC(=O)CSc2nnnn2-c2ccc(OC)cc2)sc(C)c1C	Sfp inh 5µM, ALDH1A1 block 1µM
O=C(CCCCCNC(=O)c1ccccc1)N/N=C/c1ccc(O)cc1O	KDM4E inh 20µM
O=C1CNC(=O)/C1=C\c1ccc(O)cc1	ALDH1A1 block inconclusive
Cc1ccc(/C=C2\C(=O)Nc3ccccc32)o1	Sfp inh 15.8µM, ALDH1A1 block 7.94µM
CCOc1ccc(-c2n[nH]c(C)c2-c2ccccc2OC)c(O)c1	ALDH1A1 block inconclusive
CC1=C(/C=C/C(C)=C/C=C/C(C)=C\C=O)C(C)(C)CCC1	ALDH1A1 block inconclusive (no result: Sfp inh, NPSR antag, Coupling enz, KDM4E inh)
COc1cc(/C=C/C(=O)c2ccc(C)cc2)ccc1OCC#N	ALDH1A1 block 12.6µM
Cc1ccc2occ(C3N[C@H](C(=O)O)CS3)c(=O)c2c1 (some centres not stated)	Sfp inh 50µM, ALDH1A1 block 1.4µM, KDM4E inh inconclusive
COc1ccccc1NS(=O)(=O)c1cc(NC(=O)c2ccncc2)ccc1N1CCOCC1	Sfp inh 79µM, ALDH1A1 block inconclusive, KDM4E inh inconclusive
Cc1c(-c2ccccc2)sc(N)c1C(=O)N1CCOCC1	Sfp inh 44.7µM, ALDH1A1 block 12.6µM, KDM4E inh inconclusive
O=S(=O)(/N=C(\Sc1ccc(Cl)cc1)c1ccccc1)c1ccccc1	Sfp inh 56µM, KDM4E inh inconclusive
O=[N+]([O-])c1cc(F)c(N2CCOCC2)cc1N1CCCCC1	ALDH1A1 block 14µM
CC(=O)N(C)c1ccc(NC(=S)Nc2cccc3ccccc23)cc1	Coupling enz -35.5, ALDH1A1 block inconclusive, KDM4E inh inconclusive
c1ccc(CCNC2=NCCS2)cc1	none (no result: RGS12 GoLoco inh, NPSR antag, ALDH1A1 block, KDM4E inh)
c1ccc2c(OCCCN3CCCCCC3)cccc2c1	none (no result: RGS12 GoLoco inh, NPSR antag, ALDH1A1 block, KDM4E inh)
NNC(=O)C12CC3CC(C1)CC(n1ncnn1)(C3)C2	ALDH1A1 block 3.55µM
Brc1ccc(CSc2nnc(-c3ccco3)o2)cc1	Sfp inh 56µM
S=C(Nc1ccc(N2CCOCC2)cc1)Nc1ccc2snnc2c1	ALDH1A1 block 25µM
CC1CCC(NC(=O)CN2C(=O)COc3ccc(S(=O)(=O)N4CCCC4)cc32)CC1 (configuration not stated)	none
CC1=CC(C)(C)NC(=S)N1c1cccc2ccccc12	ALDH1A1 block 22µM
Cc1ccc(-n2c(-c3ccccc3)n[nH]c2=S)cc1	Sfp inh 79.4µM, ALDH1A1 block 31.6µM, KDM4E inh inconclusive
Cn1cc(/C=C2\SC(=S)N(NC(=O)c3ccccc3Cl)C2=O)c2ccccc21	none
COC(=O)/C(C#N)=C\c1c(OC)[nH]c2ccccc12	KDM4E inh inconclusive (no result: ALDH1A1 block)
CCN(CC)C(=O)N1CCN(C(=O)N(CC)CC)CC1	none
Cc1ccccc1N1C(S)=C(C#N)C(=O)NC12CCCCC2	Sfp inh 14.1µM
Cc1ccc(C2=NOC(=O)/C2=C\c2ccc(C)o2)cc1	Sfp inh 40µM, NPSR antag inconclusive (no result: ALDH1A1 block)
CCCCCCCCCCOC(=O)Cn1c(COc2ccccc2)[n+](C)c2ccccc21	Sfp inh 39.8µM (no result: RGS12 GoLoco inh, NPSR antag, ALDH1A1 block, KDM4E inh)
COc1ccccc1NS(=O)(=O)c1cc(NC(=O)CNC(=O)c2cc(C)cc(C)c2)ccc1C	none
O=C(Oc1ccccc1)N1CCC2(CCCN(c3ccc(-c4ccccc4)cc3)C2)CC1	ALDH1A1 block inconclusive (no result: NPSR antag, KDM4E inh)
O=C(Nc1ccc(CN2CCCCC2)cc1)c1sc2ccccc2c1Cl	none (no result: ALDH1A1 block)
CCOc1ccc2[nH]c(=O)c(CN(Cc3ccco3)Cc3nnnn3Cc3ccccc3)cc2c1	ALDH1A1 block inconclusive, KDM4E inh inconclusive
CCN(CC)C(=O)c1ccc2c(=O)n(Cc3cccc(Br)c3)c(=S)[nH]c2c1	none (no result: RGS12 GoLoco inh, NPSR antag, ALDH1A1 block, KDM4E inh)
O=C(CCn1nc(-c2ccc(Cl)cc2)c2ccccc2c1=O)NN1CCOCC1	none (no result: ALDH1A1 block)
COCCCNC(=O)c1ccccc1Oc1ccccc1	none
Cc1cc2n(n1)SC(Nc1ccc(F)c(Cl)c1)N2 (configuration not stated)	Sfp inh inconclusive, ALDH1A1 block 2.82µM
C/C(Cn1cnc([N+](=O)[O-])n1)=N/NC(=O)COc1ccccc1Cl	ALDH1A1 block 14µM
COc1ccccc1-c1ccc2ncnc(N3CCN(C)CC3)c2c1	ALDH1A1 block inconclusive, KDM4E inh inconclusive (no result: NPSR antag)
C#CCN(CC=C)C(=O)c1ccc2nc(C3CCCCC3)oc2c1	none (no result: RGS12 GoLoco inh, NPSR antag, ALDH1A1 block, KDM4E inh)
C=CCNC(C(=O)Nc1cccc(OC)c1)c1ccccc1 (configuration not stated)	ALDH1A1 block inconclusive
COc1ccccc1NS(=O)(=O)c1cc(NC(=O)c2cnccn2)ccc1N1CCOCC1	none (no result: ALDH1A1 block)
CCOc1cc(C)c(C(C)C)cc1S(=O)(=O)N1CCOCC1	ALDH1A1 block 3.5µM
NC(CCC(=O)NCS(=O)(=O)O)C(=O)O (configuration not stated)	Sfp inh 50.1µM (no result: Coupling enz)
COc1ccc(Cl)cc1C(Nc1cccnc1)c1ccc2cccnc2c1O (configuration not stated)	ALDH1A1 block inconclusive, KDM4E inh 14µM
O=C(CNC(=O)N1CC(=O)Nc2ccccc21)Nc1cccc(F)c1	none (no result: RGS12 GoLoco inh, NPSR antag, ALDH1A1 block, KDM4E inh)
CCCCNC(=S)N1CCN(C)CC1	Sfp inh 10µM, ALDH1A1 block inconclusive, KDM4E inh 8.9µM

Screens as filed in PubChem.
